Assay outcomes (PubChem BioAssay)
HCMV inh – blocks human cytomegalovirus replication; HFF cells, HCMV-luciferase reporter, 72 h; active compounds read low; activity change, negative = inhibition, % at 57.5 µM; hit rate 4.5% among 410,000; in the data active = activity change below about -60%; inconclusive = no clear call, values can overlap the other calls; inactive = above about -39%
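Two-dose cell screen: HFF monolayers treated with compounds and infected with luciferase-expressing HCMV at 1 PFU/cell, 72 h at 37C, then lysed for luciferase measurement.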
Lassa entry inh – blocks Lassa virus binding to or entry into cells. Lassa virus pseudotype entry inhibition, cell reporter. Potency, µM (doses to about 37.9 µM), for inactives: at the highest dose activity change, negative = inhibition, hits mostly inhibitors. hit rate 1.2% among 300,000. AID 540256; calls by dose curve; tested in HEK293 cells; note: potency is the fitted concentration of half-maximal effect; nearly all actives have a fitted effect of over 50% in size
Pf growth 48h – inhibits P. falciparum growth in the first generation, 48 h; P. falciparum luciferase growth in erythrocytes, 48 h; Potency, µM (doses to about 28.7 µM), inactives show at the top dose activity change, negative = inhibition, actives largely listed as inhibitors; hit rate 5.9% among 310,000; note: potency is the fitted concentration of half-maximal effect
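A one-generation exposure of luciferase-tagged malaria parasites in RPMI 1640/Albumax erythrocyte culture, 37 C and 5% CO2. Inhibition is inferred from decreased luminescence after adding detection reagent.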
Pf growth 96h – P. falciparum growth inhibition at 96 hours; P. falciparum luciferase reporter growth, 96 h; Potency, µM (doses to about 28.7 µM), for the others: at the highest dose activity change, negative = inhibition, actives largely listed as inhibitors; hit rate 6.9% among 320,000; AID 504834; note: potency is the fitted concentration of half-maximal effect
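Plates of compound plus infected erythrocytes (2% hematocrit, 0.05% parasitemia final) incubate 96 hours, 37 C, 5% CO2. Detection reagent added; reduced luminescence from the parasites' luciferase reporter flags inhibition.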
HCV inh – inhibitors of hepatitis C virus infection; Potency, µM (highest dose often 41.8 µM), without a hit: at the top dose activity change, negative = inhibition, actives largely listed as inhibitors; hit rate 3.4% among 340,000; Huh7.5.1 HCVcc-Cre infection, luciferase reporter, 44 h; note: potency is the fitted concentration of half-maximal effect
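After 44 h co-culture of compound, cells and HCVcc-Cre (~0.5 moi), substrate is added for 15 min at room temperature and luciferase measured over 15 sec. Cells were seeded at 1,000/well and pre-cultured 4 h.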
MARV entry inh – inhibitors of Marburg virus binding or cell entry. Potency, µM (doses to about 37.8 µM), for the others: at the highest dose activity change, negative = inhibition, hits mostly inhibitors. Marburg virus pseudotyped entry inhibition, cell reporter. hit rate 1.8% among 300,000. AID 540276; calls by dose curve; tested in HEK293 cells; note: potency is the fitted concentration of half-maximal effect
Active calls of the source: *; ? = inconclusive; . = no result given; ! = not confirmed by another sample; [ ] = another dose, or the depositor's remark. A selection: hits, their analogues and other compounds. The true share with any hit is near 14%. Unless noted, calls come from the whole dose curve; as a rule, active = well fitted inhibition curve with a large enough effect; inconclusive = small, poorly fitted or top-dose-only effect, or another doubt; inactive = no such curve, though single readings can be large or run the other way. % is set by controls: 0 for no effect and ±100 for the full control effect.

SMILES	HCMV inh	Lassa entry inh	Pf growth 48h	Pf growth 96h	HCV inh	MARV entry inh
O=C1CN(C(=O)COc2c(F)c(F)cc(F)c2F)c2ccccc2N1	19.3	.	?	-32.9%	9.3%	.
CCN1CCN(c2ncnc3scc(-c4ccc(C)c(C)c4)c23)CC1	-66.8*	-14.3%	?	?	?	?
O=[N+]([O-])c1ccc2nc(NN=Cc3ccc(O)cc3)sc2c1	-61.7*	-24.8%[46.1 µM]	.	.	1.0%	?
c1ccc2c(N3CCCCC3)ncnc2c1	-91.0*	-6.1%	3.0%	57.6%	?	-0.2%
Cc1ccc(Oc2ccccc2NC(=O)CSCC(=O)Nc2cc(C)on2)cc1	-74.9*	?	?	-4.4%	?	12.6µM*
CCc1nn2c(=O)cc(COC(=O)c3ccc(SC)cc3OC)nc2s1	35.9	4.2%	?	?	-28.5%	-1.4%
CCN(CC)CCCNc1nc2ccccc2c2[nH]c3ccc(OC)cc3c12	-93.4*	?	.	.	?	?
O=C(C1CCC(CNS(=O)(=O)c2ccc(Br)s2)CC1)N1CCN(c2ccccc2)CC1 (stereo not given)	-1.4	-0.3%[46.1 µM]	.	.	.	2.7%[46.1 µM]
CN(Cc1ccccc1)C(=O)c1cccc(NC(=O)Cc2ccc(NC(=O)C3CCN(C(=O)C4CCC4)CC3)cc2)c1	-23.1	.	.	.	14.1µM*	.
CCCCCNC(=O)c1nc(-c2c(F)cccc2F)oc1-c1ccccc1	-31.1	.	.	.	.	.
CCOc1ccc2[nH]c3c(NCCCOC)ncnc3c2c1	36.3	.	.	?	-24.0%	.
Fc1ccc2cc(C3=CCCCC3)ncc2c1	-94.7*	.	.	.	.	.
CCOC(=O)N1CCc2c(sc3c2c(=O)n(Cc2ccccc2)c(=O)n3CC(=O)Nc2ccc(C)c(C)c2)C1	?	0.7%[46.1 µM]	.	.	.	-24.8%[46.1 µM]
CCc1nnc(NS(=O)(=O)c2ccc(N/C=C\C(=O)c3cccc4ccccc34)cc2)s1	-11.7	-8.9%	-28.8%	9.28µM*	9.5%	-15.5%
CC(C)(O)C#Cc1ccc(C(=O)N2CCC(C(N)=O)(N3CCCCC3)CC2)o1	-15.6	-11.7%	0.7%	?	.	17.6%
COc1ccc(-c2c(C)nn3c(NC4CCCC4)cc(C)nc23)cc1OC	?	.	?	?	10µM*	.
O=C(Cn1cnc2ccccc2c1=O)c1c[nH]c2ccccc12	43.4	-7.6%	62.5%	6.57µM*	-2.0%	1.7%[46.1 µM]
O=C(NCCc1ccccc1)/C(=C\c1ccccc1)NC(=O)c1ccco1	5.3	7.6%	?	-10.7%	3.6%	24.9%
CC(C)CCNC(=O)COc1ccc2c(c1)C(=O)CC(C)(C)O2	2.3	0.4%	5.5%	.	-15.8%	?
O=C(C1=C[C@@H](c2csc3ccccc23)C[C@@H](OCc2ccc(CO)cc2)O1)N1CCN(Cc2ccccc2)CC1	.	.	?	5.22µM*	?	.
CC(C)N(C(=S)Nc1cc(S(=O)(=O)N2CCOCC2)ccc1Cl)c1ccccc1	-9.0	0.2%	1.5%	-16.7%	2.7%	?
CC(C)(C)OC(=O)NCCCC[C@H](NC(=O)c1[nH]cnc1C(=O)Nc1ccc(Cl)cc1)C(=O)OC(C)(C)C	.	.	5.22µM*	5.86µM*	?	.
COc1ccc(CCNC(=O)c2cc(S(=O)(=O)N3CCC4(CC3)OCCO4)ccc2F)cc1OC	-28.5	?	-12.6%	?	11.2µM*	?
CC1CCc2c(sc3nnn(CC(=O)Nc4c(C(C)C)cccc4C(C)C)c(=O)c23)C1 (stereo not given)	-0.3	-10.8%[46.1 µM]	.	.	.	0.5%[46.1 µM]
C=CCOc1cccc(C2C(C(=O)c3ccc(C)o3)=C(O)C(=O)N2CCN(C)C)c1 (stereo not given)	-22.3	8.1%	-13.5%	3.7µM*	2.0%	?
SMILES	HCMV inh	Lassa entry inh	Pf growth 48h	Pf growth 96h	HCV inh	MARV entry inh
COc1ccc(OC)c(S(=O)(=O)NCC(c2cccs2)N2CCc3ccccc3C2)c1 (stereo not given)	2.9	2.1%	14.7µM*	?	-12.4%	-26.6%
Cc1nnc(NC(=O)CSc2ccccn2)s1	8.7	-3.5%	7.0%	13.1µM*	12.9%	?
C/C1=C\CC(C)(C)/C=C/C(=O)[C@@H](C)CCC[C@H](C)CC(=O)C1	-0.9	.	.	.	.	.
CCn1nc(-c2ccccc2)c(-c2ccccc2)c(C(=O)Nc2ccc(S(N)(=O)=O)cc2)c1=O	-12.4	8.4%[46.1 µM]	.	.	.	11.9%[46.1 µM]
Cc1cc(Nc2ccccc2)nn1C(=O)c1ccc([N+](=O)[O-])cc1	-19.9	-3.2%	2.2%	9.28µM*	?	-19.7%
O=C(CSc1nc2ccccc2[nH]1)c1c[nH]c2ccccc12	-0.4	14.4%[46.1 µM]	4.8%	-2.1%	0.0%	29.7%[46.1 µM]
COc1cccc(C(=O)NCC(c2ccco2)N2CCc3ccccc3C2)c1 (stereo not given)	-9.0	-0.9%	?	-21.3%	9.4%	-6.2%
CCOc1ccc(-c2nonc2NC(=O)c2ccc(C)cc2)cc1OCC	-8.4	13.5%[46.1 µM]	.	.	.	?
Cc1ccccc1N1CC(C(=O)Nc2ccncc2)CC1=O (stereo not given)	-39.6	4.8%	-12.1%	13.1µM*	32.0%	?
Cc1cccc(S(=O)(=O)N2[C@@H]3c4cccc(=O)n4C[C@H]2[C@H](CO)[C@H]3C(=O)N(C)C)c1	14.5	.	.	.	.	.
O=C(CN(Cc1ccc(F)cc1)C(=O)c1csnn1)NCc1ccc2c(c1)OCO2	-11.4	.	-5.6%	-0.4%	4.3%	-17.5%[46.1 µM]
O=C(Nc1cc(C(F)(F)F)ccc1F)C1CCCC1	16.4	-0.7%	-24.2%	-6.2%	19.0%	1.3%
CCOC(=O)c1c(-c2ccc(OC)cc2)csc1NC(=O)CSc1ccccc1	-16.4	?	.	13.1µM*	?	-25.6%
COc1cc(NC(=O)CC2C(=O)OCCN2Cc2ccccc2)cc(OC)c1 (stereo not given)	-4.0	5.8%[46.1 µM]	.	.	.	1.7%[46.1 µM]
Fc1ccc(-c2cc3nc(-c4ccccc4)cc(N4CCN(CCN5CCOCC5)CC4)n3n2)cc1	-70.8*	-12.8%	1.04µM*	-1.7%	10µM*	?
Cc1cc(N2C(=O)c3ccc(C(=O)Nc4ccc(CC(=O)O)cc4)cc3C2=O)no1	44.5	1.1%[46.1 µM]	-9.6%	1.85µM*	22.0%	18.1%[46.1 µM]
O=c1cc(N2CCCCC2)c(-c2ccccc2)nn1Cc1ccccc1Cl	-18.0	?	3.29µM*	2.62µM*	?	?
CCC(C)NC(=O)c1ccc2nc(CCc3ccccc3)oc2c1 (stereo not given)	22.4	?	.	.	.	.
COc1ccccc1-c1nc(C#N)c(N2CCCCCC2)o1	?	-0.5%	.	?	?	?
Cn1nnnc1SCC(=O)Nc1ccccc1-c1ccccc1	54.5	2.4%	33.6%	?	0.6%	0.8%
CC(Sc1ncn[nH]1)C(=O)NCc1ccccc1 (stereo not given)	-98.6*	-1.5%[46.1 µM]	123.1%	-0.5%	13.2%	13.8%[46.1 µM]
COc1ccccc1NC(=O)c1oc2ccccc2c1C	24.8	.	.	.	.	.
